Source: PubChem BioAssay
Rows were chosen to be rich in hits. Some 5.5% of all compounds tested hit in one or more screens of this group.
Coupling enz: qHTS Assay for Inhibitors of Fructose-1,6-bisphosphate Aldolase from Giardia Lamblia: Coupling assay counterscreen | coupling enzyme system counterscreen, AmpLite Red fluorescence | activity change, negative = inhibition, % at 58.2 µM, hits read low | 290,000 tested, 0.67% active | AID 2472, 2010; in the data active = activity change below about -30%
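Fluorescence at 525 nm excitation and 598 nm emission measured inhibition of the coupled detection system without aldolase. Compounds (at 57.5 uM final) were preincubated 10 min at room temperature with coupling enzyme reagent before a 20 min substrate/AmpLite Red step.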
Giardia kill: Small Molecules that selectively kill Giardia lamblia: qHTS. activity change, % at 7.66 µM, hits read low. AID 540267, 2011. Giardia lamblia trophozoite viability. 340,000 tested, 0.15% active; in the data active = activity change below about -80%; inconclusive = between about -30% and that limit;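 also: parasites exposed to compound for two days anaerobically before the ATP read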
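Media and compound were dispensed first, then trophozoites at 100 cells/well; plates sat 48 hrs at 37 deg C without oxygen before ATP luminescence reagent was added and read after 15-30 min at room temperature.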
Sfp inh: qHTS Assay for Inhibitors of Bacillus subtilis Sfp phosphopantetheinyl transferase (PPTase). Biochemical Sfp PPTase activity, qHTS. Potency, µM, without a hit: largest response in the series, negative = inhibition, actives largely listed as inhibitors. 310,000 tested, 3.5% active. AID 1490, 2009;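 also: the enzyme is Sfp with the accession as filed and its product quenches rhodamine fluorescence; potency is read from the fitted curve at half-maximal effect; 0% = enzyme reaction without inhibitor and -100% = no enzyme wells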
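Compounds were incubated with enzyme (final 15 nM) for 15 min at room temperature before substrate addition started the reaction. Fluorescence at 525 nm excitation, 598 nm emission was recorded immediately and after 30 minutes.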
ELG1 DNA repair: qHTS screen for small molecules that inhibit ELG1-dependent DNA repair in human embryonic kidney (HEK293T) cells expressing luciferase-tagged ELG1 | HEK293T ELG1-luciferase reporter, luminescence, 16 h; DNA damage induced by 5-fluorouridine | Potency, µM (series often up to 46.1 µM), for inactives: top-dose activity change, negative = inhibition, actives largely listed as inhibitors | 330,000 tested, 2.3% active | AID 504467, 2011; also: potency is read from the fitted curve at half-maximal effect; nearly all actives have a fitted effect of over 55% in size
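5-Fluorouridine DNA damage + compound/DMSO, 2,000 cells/well, 16 h, 37 °C/5% CO2. ONE-Glo, 30 min RT, luminescence. Readout = decrease in reporter signal.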
* = called active by the depositor; ? = inconclusive; . = no result shown. Unless noted, calls follow the shape of the dose curve; as a rule, active = well fitted curve in the direction sought with a large enough effect; inconclusive = small, poorly fitted or top-dose-only effect, or another doubt; inactive = no such curve, though single readings can be large; an effect the other way counts as inactive or inconclusive. Unless noted, % is scaled to controls: 0 for no effect and ±100 for the full control effect.

SMILES	Coupling enz	Giardia kill	Sfp inh	ELG1 DNA repair
CCOC(=O)c1[nH]c2ccc(F)cc2c1NC(=O)C(C)N1CCc2cc(OC)c(OC)cc2C1 (stereo not given)	-4	4	3%	4.1µM*
COC(=O)c1c(C)[nH]c(-c2csc(N)n2)c1C	-3	-10	45µM*	-1%
CC(C)NC(=O)c1ccccc1NC(=O)C1COc2ccccc2O1 (stereo not given)	-1	0	19%	21µM*
O=S(=O)(Nc1nc2ccccc2nc1Cl)c1ccc(Br)cc1	13	4	71µM*	-14%
Nn1c(SCC(=O)NCCc2ccc(F)cc2)nnc1C1CCCCC1	.	-1	.	5%
Brc1ccc2ncnc(NCc3ccco3)c2c1	-5	2	13%	8.2µM*
Cc1cc(=O)[nH]c(Nc2ccccc2C)n1	-1	9	-5%	3%
Cc1[nH]n(S(=O)(=O)c2ccccc2)c(=O)c1N=Nc1cccc(Cl)c1	1	?	6%	-16%
Cc1ccc(-c2nc3ncccc3o2)cc1NC(=O)c1ccc([N+](=O)[O-])o1	2	-91*	12%	-9%
CCCCCN1C=CC(=C2C(=O)c3ccccc3C2=O)C=C1	2	-92*	10%	?
Cc1cccc(C(=O)OCC(=O)N2CCc3ccccc3C2)c1O	.	33	.	?
CCOC(=O)CON1C(=O)C(=O)N(OCC(=O)OCC)[C@H]2CCCC[C@H]21	1	-24	12%	-4%
Cc1ccc(C(=O)COC(=O)C2C3C=CC(C3)C2C(=O)OCC(=O)c2ccc(C)c(C)c2)cc1C (stereo not given)	-1	-5	12%	13µM*
Cc1cc(C)n(CC(=O)N/N=C/c2ccc([N+](=O)[O-])s2)n1	2	?	4%	15µM*
COc1cccc(NC(=O)c2ccnc(N3CCC(C(=O)NCc4cc(OC)ccc4OC)CC3)c2)c1	.	11	-1%	?
COc1cccc(-c2nc(CS(=O)(=O)CC(=O)N3CCOCC3)c(C)o2)c1	2	14	6%	?
O=c1c2ccccc2c(C=Nc2ccc(S(=O)(=O)Nc3ncccn3)cc2)c(O)n1-c1cccc(Cl)c1	3	.	-4%	4%
CCC(C(=O)N1CCOCC1)n1c2ccccc2c2nc(=O)cc(C)n21 (stereo not given)	.	-16	11%	22%
Cc1ccc(-c2cc(C(F)(F)F)nc(SCC(=O)c3cccc([N+](=O)[O-])c3)n2)cc1	1	4	-2%	18µM*
O=C(CN1C(=O)CCOc2ccccc21)Nc1ccc(Cl)c(S(=O)(=O)N2CCOCC2)c1	.	-3	.	-17%
COc1ccc(C(=O)Nc2ccc(Cl)cc2F)cc1S(=O)(=O)N1CCCC1	.	6	.	-21%
Cc1ccnc(NC(=O)C2CCCN(c3ncnc4c3nc3n4CCCCC3)C2)c1 (stereo not given)	-6	2	13%	?
O=C(CCCSc1ccccc1)Nc1ccc(Cl)c(S(=O)(=O)N2CCOCC2)c1	.	-10	.	?
CCCCOC(=O)CSc1nnc(-c2cc(OC)c(OC)c(OC)c2)o1	.	-13	10%	-3%
Cc1nc2cc(-c3cccc(Cl)c3)nn2c(N2CCN(C(=O)c3ccco3)CC2)c1C	-1	.	6%	?
SMILES	Coupling enz	Giardia kill	Sfp inh	ELG1 DNA repair
COc1ccc(Br)cc1C1CC(=O)N2CN(C)CSC2=C1C#N (stereo not given)	-10	29	2.2µM*	-1%
Cc1cc(C)c(S(=O)(=O)/N=C2\C=C(NS(=O)(=O)c3ccccc3)C(=O)c3ccccc32)c(C)c1	-20	14	-15%	-6%
CCCCn1c(=O)[nH]c2nc3cc(N)ccc3nc2c1=O	-53*	-6	56µM*	?
CSCSC1=C(C#N)C(c2ccccc2Cl)C(C(C)=O)=C(C)N1 (stereo not given)	0	9	?	1%
CC(C)(C)c1ccc(CSc2nnc(-c3ccccn3)n2Cc2ccco2)cc1	-6	7	32µM*	?
COc1cc(CNc2ccc(N3CCCC3)cc2)cc(Cl)c1OC	-27	-6	14µM*	13%
O=C(N/N=C/c1ccc2c(c1)OCO2)C1CC1	.	42	1%	?
O=C(Nc1ccc(F)cc1)Nc1ccc(N2CCOCC2)c2nonc12	-10	-16	-15%	?
O=C(CSc1ncnc2sc3c(c12)CCCC3)N1CCC(c2noc3ccc(F)cc23)CC1	-1	-1	-7%	-15%
CCCCC1=CC2=C(c3ccco3)C(=O)C(C)(OC(=O)c3ccc(OC)cc3)C(=O)C2=CN1Cc1ccc2c(c1)OCO2 (stereo not given)	-5	1	?	0%
COC(=O)c1ccc(Cl)cc1NC(=O)/C=C/c1ccc(C)o1	-3	15	25µM*	16%
COc1cc(/C=C2\CC/C(=C\c3cc(OC)c(O)c(OC)c3)C2=O)cc(OC)c1O	-34*	-6	45µM*	7.3µM*
Cc1ccc(/C=C/C(=O)Nc2sc(C)c(C)c2C(=O)OC(C)C)o1	-2	10	?	19%
CCN(CC(=O)Nc1ccccc1OC)CC(=O)Nc1ccccc1-c1ccccc1	-1	2	35µM*	?
COCCN=c1scc(-c2ccc3c(c2)NC(=O)CO3)n1/N=C(\C)c1ccc(O)cc1	3	18	89µM*	18µM*
COc1ccc2c(=O)c3c(=O)n(Cc4ccco4)c(-c4ccc(C)cc4)nc3oc2c1	2	-21	25µM*	?
O=C(O)c1ccc(NC(=O)c2ccccc2NC(=O)c2ccccc2Cl)cc1	7	2	22%	10%
CN(C)C(=O)c1ccc(-c2cncnc2N2CCNCC2)cc1	5	.	23%	.
O=C(Nc1ccccn1)C1CCCN(c2ncnc3c2nc2n3CCCCC2)C1 (stereo not given)	-1	-2	13%	-27%
Oc1sc(C=Nc2ccccc2)c2ccccc12	-7	-6	45µM*	?
Oc1ccc(-c2cnns2)c(O)c1	0	3	56µM*	?
CCOc1cccc(C(=O)NC(=S)Nc2ccccc2)c1	3	-3	-27%	?
COc1cccc(NC(=O)c2oc3ccc(S(=O)(=O)N4CCOCC4)cc3c2C)c1	-1	-25	3%	21µM*
CCOC(=O)N1CCC(NC(=O)c2ccc3c(c2)N(C)CCS3)CC1	-7	2	25µM*	-19%
Cc1ccc(NC2Sc3ccccc3NC2=O)cc1 (stereo not given)	-3	-17	8.9µM*	?
CCOC(=O)N1CCC(NC(=O)CS(=O)Cc2nc(-c3ccc(C)cc3)oc2C)CC1 (stereo not given)	.	-3	14%	3%
COc1ccccc1NC(=O)CCNS(=O)(=O)c1ccc2c(c1)CCN2C(C)=O	1	13	9%	-2%
